Sampled rows, rich in hits. Any-hit rate of the full collection: about 2%.
Six1-Eya2 blk: qHTS Assay for Inhibitors of the Six1/Eya2 Interaction | Homeobox protein SIX1 (Homo sapiens) + Protein phosphatase EYA2 (Homo sapiens), … | AlphaScreen GST-Six1/His-Eya2 binding, biochemical; stronger effect = lower value | activity change, % (concentration not given with the values) | actives 0.56% (n = 360,000) | AID 651725, 2012
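Homogeneous AlphaScreen proximity assay pairing GST-Six1 with His-tagged Eya2 (added as 5X mix: 250 nM and 500 nM) in 50 mM Tris pH 8.0, 300 mM NaCl, 1 mM TCEP. Glutathione donor and nickel acceptor beads; 1 h, 37 °C, dark.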
KCNH2 3.1 block: qHTS for Inhibitors of KCHN2 3.1: Mutant qHTS; AID 720553, 2013; actives 0.95% (n = 340,000); Potassium voltage-gated channel subfamily H member 2, brain isoform KCNH2 3.1 (human); U2OS KCNH2 3.1, thallium flux FluxOr; stronger effect = lower value; activity change, % (tested at about 1.8 µM);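 active means maximum activity change below -70%; inconclusive means maximum activity change from -70% to -50%; inactive means maximum activity change above -50%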;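 further: thallium influx rate constant from kinetic fluorescence after stimulation buffer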
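U2OS cells transduced with KCNH2 3.1 mutant virus (1.77 x 10^8 /mL, 4 h), plated overnight at 37 C, loaded 45 min with FluxOr dye plus Red40 quencher. Thallium flux rate constant from kinetic reads after stimulation buffer, normalised to controls.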
hERG WT inh: qHTS for Inhibitors of KCHN2 3.1: Wildtype qHTS. U2OS, BacMam KCNH2, thallium flux FluxOr; stronger effect = lower value. activity change, % at 1.84 µM. actives 0.37% (n = 340,000);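 active means maximum activity change below -70%; inconclusive means maximum activity change between -70% and -50%; inactive means maximum activity change above -50%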
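U2OS cells transduced with wild-type KCNH2 virus are loaded with FluxOr dye for 45 min, and thallium flux is measured in kinetic reads before and after stimulation buffer. Rate constants are normalized to DMSO controls.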
JMJD2E inh: qHTS Assay for Inhibitors of Human Jumonji Domain Containing 2E (JMJD2E) | Lysine-specific demethylase 4E (Homo sapiens), B2RXH2 | JMJD2E catalytic domain, FDH-coupled NADH fluorescence (FDH is formaldehyde dehydrogenase) | Potency, µM (series often up to 57.1 µM), for inactives: top-dose activity change, negative = inhibition, actives largely listed as inhibitors | actives 1.6% (n = 230,000) | AID 2147, 2009; active means well fitted inhibition curve with a large enough effect, not every such curve was filed as active; inconclusive means small, poorly fitted or top-dose-only effect, or another doubt; inactive means no such curve, though single readings can be large or run the other way;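 further: potency means the concentration at half of the fitted maximal effect; 0% = wells with enzyme and -100% = buffer wells without enzyme; nearly all actives have a fitted effect of over 50% in size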
CtBP-E1A blk: qHTS Assay for Inhibitors of the CtBP/E1A Interaction; AlphaScreen GST-E1A/His-CtBP binding, 1536-well; stronger effect = lower value; activity change, % (test concentration not listed); actives 0.49% (n = 340,000)
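Protein mix (5X: 125 nM each GST-E1A, His-CtBP) was incubated with pinned compound 2 h at 37 deg C in dark, in 50 mM Tris pH 8.0 buffer with 300 mM NaCl. Glutathione donor and nickel acceptor beads followed; AlphaScreen signal read after 1 h.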
Numbers without * were called inactive; u = inconclusive; x = no result given. Unless noted, no stated cut-off is given here; in the data, active means activity change below about -65%; inconclusive means mostly about -30% to -63%; inactive means weaker than that. Unless noted, on the % scale 0 is the no-effect control and ±100 the full control effect.

SMILES	Six1-Eya2 blk	KCNH2 3.1 block	hERG WT inh	JMJD2E inh	CtBP-E1A blk
O=C(CSc1n[nH]c(-c2ccccc2)n1)c1ccc(O)c(O)c1	-5	-10	6	28µM*	-10
Cc1noc(NS(=O)(=O)c2ccc(NC(=O)CSc3nnc4c(n3)[nH]c3ccccc34)cc2)c1C	-88*	2	4	11%	-90*
COc1cccc(/C=N/NC(=O)CNC(=O)CCc2ccccc2)c1O	-69*	13	-9	4µM*	x
CN1CCN(CC(O)COC(c2ccc(Cl)cc2)c2ccc(Cl)cc2)CC1 (stereo unspecified)	-3	-94*	9	x	x
COc1ccc2c(c1)N(C[C@H](C)CN(C)C)c1ccccc1S2	-10	-5	6	x	u
CC(=O)c1ccc(Nc2nc(-c3cccnc3)cs2)cc1	-5	0	-81*	x	0
O=[N+]([O-])c1ccc(N(CC(O)CN2CCCCC2)S(=O)(=O)c2ccccc2)cc1 (stereo unspecified)	10	-76*	-44	x	-1
Cc1cc(N2CCN(c3nc4ccccc4s3)CC2)n2ncnc2n1	-9	-72*	21	4%	-15
O=C(Cc1coc2cc(O)ccc12)NNC(=O)c1cccs1	-4	-17	-7	x	8
CN1CCc2c(cc(O)c(O)c2Cl)C(c2cccc(Cl)c2)C1 (stereo unspecified)	x	x	x	14µM*	x
CC1=CN2C(=N)/C(=C/c3ccco3)C(=O)N=C2S1	-23	17	2	-5%	-23
CCCCN1C(=O)C(=O)N(CC(=O)Nc2ccccc2C(=O)OCC)C1=O	0	-4	3	x	-98*
C[C@@H](CN1CCC(Cc2ccccc2)CC1)[C@@H](O)c1ccc(O)cc1	-9	-217*	37	0%	-8
Cc1cc(C)nc(N2CCC(C(=O)NCc3ccccc3F)CC2)n1	0	-12	0	u	5
CN(C)c1ccc(P(=O)(OC2CCCCC2)C(O)c2ccncc2)cc1 (stereo unspecified)	2	10	-3	22µM*	0
O=C1c2ccccc2C(=O)N1c1ccc(Cc2ccncc2)cc1	5	-11	0	-1%	-2
Clc1ncnc2scc(C3COc4ccccc4O3)c12 (stereo unspecified)	-2	3	-22	-3%	7
Cc1ccc(C(=O)O)c(C(=O)Nc2nc3ccccc3s2)c1	4	-6	3	x	6
O=C(CN1CCC(n2nnc3cc(F)ccc32)CC1)NC1CC1	3	-8	-2	3%	-7
O=C(c1ccc(Br)cc1)N1CCC2(CC1)NCCc1[nH]cnc12	-2	-87*	u	x	1
O=C(N/N=C/C(Br)=C/c1ccccc1)c1cnccn1	-82*	-17	4	-18%	u
O=C(N/N=C/c1cccc([N+](=O)[O-])c1O)C(O)(c1ccccc1)c1ccccc1	-22	9	0	x	x
CSc1nc2c(c(=O)[nH]1)C(c1ccc(Br)cc1)CC(=O)N2 (stereo unspecified)	3	-31	-3	1%	11
COc1ccc(C(=O)Oc2cc(N)n(S(=O)(=O)c3ccccc3)n2)cc1	-15	11	x	1%	x
CNc1cccnc1C=NNC(N)=S	-88*	-17	u	x	0
SMILES	Six1-Eya2 blk	KCNH2 3.1 block	hERG WT inh	JMJD2E inh	CtBP-E1A blk
S=c1[nH]nc(-c2ccccn2)n1/N=C/c1ccc(Cl)cc1	-75*	1	-9	5%	u
CCOc1ccc(CSC2=NCCN2)cc1[N+](=O)[O-]	4	-91*	8	6%	1
Cn1c(=O)c(Nc2ccc(O)cc2)c2c3c(cccc31)C(=O)c1ccccc1-2	-77*	6	-3	-5%	-73*
CCc1c(C)sc(NC(=O)CCc2ccc(OC)cc2)c1C(N)=O	2	1	-11	3%	8
CCOc1ccc2[nH]cc(S(=O)(=O)c3ccc(Cl)cc3)c(=O)c2c1	-2	0	-7	-17%	x
Cc1cc(C)nc(Oc2ccc([N+](=O)[O-])cc2)n1	10	10	6	-5%	-12
Cc1nnn(-c2nonc2N)c1C(=O)N/N=C/c1ccccc1O	-11	-8	28	13µM*	-14
C=C1c2cccc(O)c2C(O)=C2C(=O)[C@]3(O)C(O)=C(C(N)=O)C(=O)[C@@H](N(C)C)[C@@H]3[C@@H](O)[C@H]12	u	5	1	u	u
COc1cccc(C(=O)NC(C)C(c2cccs2)N2CCN(C)CC2)c1 (stereo unspecified)	3	-72*	-5	4%	4
Cc1ccc(C(=O)Nc2ccc(OCc3ccccc3)cc2)s1	-9	-35	1	x	-15
COc1ccc(CCNC(=O)C2CCC(=O)N(CC3CCCCC3)C2)cc1 (stereo unspecified)	7	7	12	x	-5
Cc1cc(C)c2c(c1)-c1c(ssc1=S)C(C)(C)N2C(=O)CSc1nncn1C	-67*	-2	8	-1%	-67*
Cn1c(NC(=O)/C=C\c2ccccc2)cc(=O)n(C)c1=O	-1	-23	-9	-5%	-20
CCC(Sc1nc(-c2ccccc2)c(C#N)c(=O)[nH]1)C(=O)Nc1cc(C)on1 (stereo unspecified)	-20	-71*	0	3%	6
O=C(/C=C\c1ccccc1)NCC(=O)N/N=C/c1ccc(O)cc1O	-75*	2	0	x	-97*
COc1cc(CCCN2C(N)=NC[C@@H]2Cc2ccc(O)cc2)cc(OC)c1OC	-3	7	-8	2%	-1
Cc1ccc2[nH]c3nc(N/N=C/c4cccc(O)c4)nnc3c2c1	0	4	-9	x	-5
CCOc1ccccc1/C=N/Nc1ccnc(=O)[nH]1	-6	7	-14	x	-16
COc1cc(NS(C)(=O)=O)ccc1Nc1c2ccccc2nc2ccccc12	-24	9	9	u	-22
CNCC(O)CN(c1ccccc1)c1ccccc1 (stereo unspecified)	-19	-81*	5	-6%	-9
CC1(C)CC(=O)C(C(c2cccc([N+](=O)[O-])c2)C2C(=O)CC(C)(C)CC2=O)C(=O)C1	1	-13	12	3%	18
Cc1ccc(COC(=O)CCN=C2NS(=O)(=O)c3ccccc32)cc1	0	12	-5	x	10

Compound activity deposited in PubChem BioAssay by National Center for Advancing Translational Sciences (NCATS).
